From ChEMBL document CHEMBL3988442, “University of Dundee, Small-Polar-MMV Screening Library” (2021)

Legend:
[1] = biological target: T1, Aspartate--tRNA(Asp/Asn) ligase (Mycobacterium tuberculosis (strain ATCC 25618 / H37Rv)) (UniProt P9WFW3); test: Assay for Asp RNA synthetase-1 from Mycobacterium tuberculosis; format: functional; parameters: scale not given: direction of the effect not stated beside the values; conditions: 30 µM; note: in the data most compounds retested in dose-response had high values
T1 sequence (whole entry): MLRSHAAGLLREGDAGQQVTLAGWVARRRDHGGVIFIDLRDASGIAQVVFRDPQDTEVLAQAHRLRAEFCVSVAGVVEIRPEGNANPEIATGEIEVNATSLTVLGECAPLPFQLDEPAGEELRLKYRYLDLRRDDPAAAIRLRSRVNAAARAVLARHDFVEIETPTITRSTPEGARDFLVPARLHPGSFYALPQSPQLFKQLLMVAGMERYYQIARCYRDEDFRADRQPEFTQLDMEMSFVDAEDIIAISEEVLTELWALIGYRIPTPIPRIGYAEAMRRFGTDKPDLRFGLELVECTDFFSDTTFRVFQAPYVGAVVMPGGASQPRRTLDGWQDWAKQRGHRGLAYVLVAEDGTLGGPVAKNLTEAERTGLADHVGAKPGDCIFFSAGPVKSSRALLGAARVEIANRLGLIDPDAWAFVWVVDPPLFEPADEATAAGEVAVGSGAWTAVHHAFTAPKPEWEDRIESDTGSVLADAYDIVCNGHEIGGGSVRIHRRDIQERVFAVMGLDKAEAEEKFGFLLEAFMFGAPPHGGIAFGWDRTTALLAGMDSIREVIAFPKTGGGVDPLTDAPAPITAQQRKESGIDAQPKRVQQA

[2] = biological target: Shiga toxin 2 (Escherichia coli O157:H7) (UniProt P09385+P09386); test: E. coli 0.157:H7 Shiga Toxin SOP - stx2 screening assay; format: functional; parameters: scale not given: direction of the effect not stated beside the values; conditions: 30 µM

SMILES | Percent Effect [1] [%] | Percent Effect [2] [%]
CC(NC(=O)CNCCn1cccn1)c1ccc2c(c1)CCCC2 (centres undefined) | -4.86 | -9.4
CC(C)Cc1cc(NC(=O)c2ccc[nH]2)n(C)n1 | -0.121 | 7.24
Cc1nccnc1CN1CCC2(CCCN(C3CCOCC3)C2=O)C1 (centres undefined) | 2.6 | -28.8
CC(C)CN1CCN(C(=O)NCc2cccnc2-n2cccn2)CC1 | -1.98 | -22.5
c1ccc(CN2CC[C@@H]3O[C@@H](COCC4CCOCC4)CC[C@@H]32)nc1 | 7.81 | -21.9
Cc1nc(C)c(C(=O)NCCNC(=O)Cc2ccccc2)s1 | -1.6 | 11.1
O=C1CC(c2ccccc2)C2(CCN(CC3CC3)CC2)N1 (centres undefined) | -1.66 | -14.7
c1ccc(C2CCN(c3cncc(-n4cccn4)n3)CC2)cc1 | -0.999 | -5.12
CCOc1ccccc1-c1noc(CN2CCCC(O)C2)n1 (centres undefined) | -5.33 | 2.11
O=C1CC(N(C(=O)c2ccc3c(c2)CCC3)C2CC2)C(=O)N1 (centres undefined) | 0.714 | 6.53
O=c1ccc(-c2cccs2)nn1CN1CCN(Cc2ccccc2)CC1 | -1.1 | 9.12
COc1ncc(C2(O)CCN(Cc3ccccc3O)CC2)c(OC)n1 | -1.78 | -22.9
Cc1cc(CN(C)C(=O)c2ccc(C(F)(F)F)nc2)no1 | -0.926 | -2.99
CC(C)Oc1ncccc1CNC(=O)N1CCC(C(N)=O)C1 (centres undefined) | -4.37 | 30.9
Nc1cc2c(nn1)CCN(C(=O)CC1CCCC1)C2 | -1.69 | 2.23
O=C(Cn1ccc2c(Cl)cccc21)N[C@@H](C(=O)O)c1ccccc1 | -6.24 | -13.8
Cc1ccc(CC(=O)N2CSCC2C(=O)N(C)Cc2ccco2)o1 (centres undefined) | 8.09 | 12
CN(C)S(=O)(=O)N1CCN(c2ccnc(N3CCCC3)n2)CC1 | -2.66 | -41.2
CO[C@H]1CO[C@@]2(CCCN(C(=O)C3=CCCCC3)C2)C1 | 8.41 | -11.8
CCOC1COC2(CCN(S(=O)(=O)c3cccc(F)c3)CC2)C1 (centres undefined) | 16.4 | -13
CCOc1ncccc1NC(=O)NC1CCCN(c2ncccn2)C1 (centres undefined) | 0.879 | -17.5
COc1cc(CN(C(=O)Nc2cccnc2OC)C2CC2)ccc1O | -2.28 | 11.9
Cc1cnn(CC2CN(CC(=O)N(C)Cc3cccs3)CCO2)c1 (centres undefined) | -5.6 | -8.69
Cc1cnn(CC2CN(CC(=O)N3CCc4ccccc43)CCO2)c1 (centres undefined) | -4.75 | -15.5

SMILES | Percent Effect [1] [%] | Percent Effect [2] [%]
CCCc1nc(CN2CCOC(Cn3cncn3)C2)no1 (centres undefined) | 0.917 | -23.1
Cc1cc(CN2CCC(CNC(=O)c3ccc(O)c(Cl)c3)C2)[nH]n1 (centres undefined) | 3.15 | -15.7
c1cnnc(N2CCCC(NCc3ccc(-n4ccnc4)cc3)C2)c1 (centres undefined) | -2.02 | 10.2
Cc1nn(C)c(C)c1C1CCCN1Cc1nc(-c2ccco2)no1 (centres undefined) | -6.56 | -26.9
COc1cccc(S(=O)(=O)NC(=O)COc2c(C)cccc2C)c1 | -3 | 6.76
c1cnc(N2CCOCC3(CCCN(CC4CC4)C3)C2)cn1 (centres undefined) | 0.0873 | -8.06
CS(=O)(=O)N1CC[C@H]2O[C@H](C(=O)NCCc3ccncc3)CC[C@H]21 | 7.02 | -26
COc1ccc(Cc2cccc(C3CCN(C)CC3)n2)cc1 | -1.77 | -4.18
N#CC1(C(=O)N2CCN(Cc3ccon3)CC2)CCC1 | -1.89 | 3.73
Cc1ccc(-c2cc(N)c(=O)n(CC(=O)NCC3CC3)n2)s1 | 4.48 | 3.54
CCc1nnc2n1CCN(C(=O)c1cc3ccc(F)cc3nc1C)C2 | 1.79 | 8.5
Cn1ccnc1COc1ccc(CO)cc1 | 1.33 | -14.5
O=C(c1cccn1Cc1cccs1)N1CCN(C2CC2)CC1 | -1.4 | -1.86
Cc1ccc(CCC(=O)N(C)CCN2CCOCC2)c(C)c1 | -4.01 | -8.65
Cc1n[nH]c(C(=O)NCc2ccnc(OCC(F)(F)F)c2)c1Br | -3.15 | 9.67
CC(C)N(C)CC(=O)N1CCCC(c2ccc(C(=O)O)cc2)C1 (centres undefined) | -4.14 | 18.4
CN(CC(=O)N1CCN(c2ncccn2)CC1)c1ccc(Cl)cn1 | -2 | -0.376
Cc1nc(C2CCCN2C(=O)c2cnns2)no1 (centres undefined) | -4.19 | 27.5
Cn1ncc2c1C(COCC1CC1)CN(Cc1nccs1)C2 (centres undefined) | 11.3 | -37.3
CC(NC(=O)COc1nc(C(C)(C)C)no1)c1ccco1 (centres undefined) | -2.04 | 16.4
NC(=O)c1ccc(CN2CCCC(N3CCCC3)C2)cc1 (centres undefined) | -1.17 | -4.76
COCCN1CCCC12CCN(C(=O)CC1CCCC1)CC2 | -1.62 | -6.17
CN1CCN(Cc2cn3c(n2)CN(Cc2cccnc2)CC3)CC1 | 1.94 | -10.7
